Assay results as given in the supplement of paper PMC6992640.
Structures can show the parent of a compound that is named as a salt.

Experiments:
Test in all cases: cell viability of combination (% of vehicle); higher = less cytotoxic
Details in all cases: 1 µM; 72 h; partner dose: 10 nM
HCI01 = test system: HCI01 (cells of a triple-negative basal-like breast cancer xenograft)
Experimental: (§1)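 PDX cells were treated for 72 h with each drug at 1 µM plus carfilzomib (10 nM; 100 nM for WHIM2). Luciferase viability is expressed as percent of vehicle.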

UCD52 = test system: UCD52 (cells of a triple-negative basal-like breast cancer xenograft)
Experimental: as §1

WHIM30 = test system: WHIM30 (cells of a triple-negative basal-like breast cancer xenograft)
Experimental: as §1

Compound | cell viability of combination (HCI01) | cell viability of combination (UCD52) | cell viability of combination (WHIM30)
C=C(c1ccc(C(=O)O)cc1)c1cc2c(cc1C)C(C)(C)CCC2(C)C [Bexarotene] + CC(C)C[C@H](NC(=O)[C@H](CCc1ccccc1)NC(=O)CN1CCOCC1)C(=O)N[C@@H](Cc1ccccc1)C(=O)N[C@@H](CC(C)C)C(=O)[C@@]1(C)CO1 [Carfilzomib] | 71.8 | 79.6 | 25.7
CCN1CCN(Cc2ccc(Nc3ncc(F)c(-c4cc(F)c5nc(C)n(C(C)C)c5c4)n3)nc2)CC1.CS(=O)(=O)O + CC(C)C[C@H](NC(=O)[C@H](CCc1ccccc1)NC(=O)CN1CCOCC1)C(=O)N[C@@H](Cc1ccccc1)C(=O)N[C@@H](CC(C)C)C(=O)[C@@]1(C)CO1 [Carfilzomib] | 62.7 | 64.9 | 
COc1cc2nccc(Oc3ccc(NC(=O)C4(C(=O)Nc5ccc(F)cc5)CC4)cc3)c2cc1OC.O=C(O)CC(O)C(=O)O [Cabozantinib malate (XL184)] + CC(C)C[C@H](NC(=O)[C@H](CCc1ccccc1)NC(=O)CN1CCOCC1)C(=O)N[C@@H](Cc1ccccc1)C(=O)N[C@@H](CC(C)C)C(=O)[C@@]1(C)CO1 [Carfilzomib] | 77 | 57.2 | 16.1
CC1=C(C(=O)OC(C)C)C(c2cccc([N+](=O)[O-])c2)C(C(=O)OC2CN(C(c3ccccc3)c3ccccc3)C2)=C(N)N1 (stereo unspecified) [Azelnidipine] + CC(C)C[C@H](NC(=O)[C@H](CCc1ccccc1)NC(=O)CN1CCOCC1)C(=O)N[C@@H](Cc1ccccc1)C(=O)N[C@@H](CC(C)C)C(=O)[C@@]1(C)CO1 [Carfilzomib] | 112 | 46.6 | 
N.N.O=C([O-])C1(C(=O)[O-])CCC1.[Pt+2] [Carboplatin] + CC(C)C[C@H](NC(=O)[C@H](CCc1ccccc1)NC(=O)CN1CCOCC1)C(=O)N[C@@H](Cc1ccccc1)C(=O)N[C@@H](CC(C)C)C(=O)[C@@]1(C)CO1 [Carfilzomib] | 81.2 | 70.6 | 22.9
CN(C)CCOc1ccc(C(=C(CCCl)c2ccccc2)c2ccccc2)cc1.O=C(O)CC(O)(CC(=O)O)C(=O)O [Toremifene Citrate] + CC(C)C[C@H](NC(=O)[C@H](CCc1ccccc1)NC(=O)CN1CCOCC1)C(=O)N[C@@H](Cc1ccccc1)C(=O)N[C@@H](CC(C)C)C(=O)[C@@]1(C)CO1 [Carfilzomib] | 103 | 70.2 | 17.1
CCCCCCCCCCCCCCCCOP(=O)([O-])OCC[N+](C)(C)C [Miltefosine] + CC(C)C[C@H](NC(=O)[C@H](CCc1ccccc1)NC(=O)CN1CCOCC1)C(=O)N[C@@H](Cc1ccccc1)C(=O)N[C@@H](CC(C)C)C(=O)[C@@]1(C)CO1 [Carfilzomib] | 75.2 | 71.6 | 22.7
COc1cc2nccc(Oc3ccc(NC(=O)NC4CC4)c(Cl)c3)c2cc1C(N)=O [Lenvatinib (E7080)] + CC(C)C[C@H](NC(=O)[C@H](CCc1ccccc1)NC(=O)CN1CCOCC1)C(=O)N[C@@H](Cc1ccccc1)C(=O)N[C@@H](CC(C)C)C(=O)[C@@]1(C)CO1 [Carfilzomib] | 97.9 | 38.2 | 
CS(=O)(=O)O.Cc1c(O)cccc1C(=O)NC(CSc1ccccc1)C(O)CN1CC2CCCCC2CC1C(=O)NC(C)(C)C (stereo unspecified) [Nelfinavir Mesylate] + CC(C)C[C@H](NC(=O)[C@H](CCc1ccccc1)NC(=O)CN1CCOCC1)C(=O)N[C@@H](Cc1ccccc1)C(=O)N[C@@H](CC(C)C)C(=O)[C@@]1(C)CO1 [Carfilzomib] | 80.3 | 57.2 | 
CCCCCCCCc1ccc(CCC(N)(CO)CO)cc1.Cl [Fingolimod (FTY720)] + CC(C)C[C@H](NC(=O)[C@H](CCc1ccccc1)NC(=O)CN1CCOCC1)C(=O)N[C@@H](Cc1ccccc1)C(=O)N[C@@H](CC(C)C)C(=O)[C@@]1(C)CO1 [Carfilzomib] | 77.3 | 61.5 | 16.7
CO[C@H]1C[C@@H]2CC[C@@H](C)[C@@](O)(O2)C(=O)C(=O)N2CCCC[C@H]2C(=O)O[C@H]([C@H](C)C[C@@H]2CC[C@@H](OC(=O)C(C)(CO)CO)[C@H](OC)C2)CC(=O)[C@H](C)/C=C(\C)[C@@H](O)[C@@H](OC)C(=O)[C@H](C)C[C@H](C)/C=C/C=C/C=C/1C [Temsirolimus] + CC(C)C[C@H](NC(=O)[C@H](CCc1ccccc1)NC(=O)CN1CCOCC1)C(=O)N[C@@H](Cc1ccccc1)C(=O)N[C@@H](CC(C)C)C(=O)[C@@]1(C)CO1 [Carfilzomib] | 72.4 | 49.5 | 23.9
CN1CCCC1CCOC(C)(c1ccccc1)c1ccc(Cl)cc1.O=C(O)C=CC(=O)O (stereo unspecified) [Clemastine Fumarate] + CC(C)C[C@H](NC(=O)[C@H](CCc1ccccc1)NC(=O)CN1CCOCC1)C(=O)N[C@@H](Cc1ccccc1)C(=O)N[C@@H](CC(C)C)C(=O)[C@@]1(C)CO1 [Carfilzomib] | 77.2 | 61.1 | 
Cc1ccc(C(=O)N(CCCN)C(c2nc3cc(Cl)ccc3c(=O)n2Cc2ccccc2)C(C)C)cc1 (stereo unspecified) + CC(C)C[C@H](NC(=O)[C@H](CCc1ccccc1)NC(=O)CN1CCOCC1)C(=O)N[C@@H](Cc1ccccc1)C(=O)N[C@@H](CC(C)C)C(=O)[C@@]1(C)CO1 [Carfilzomib] | 88.6 | 42.9 | 
Cc1nc(Nc2ncc(C(=O)Nc3c(C)cccc3Cl)s2)cc(N2CCN(CCO)CC2)n1 + CC(C)C[C@H](NC(=O)[C@H](CCc1ccccc1)NC(=O)CN1CCOCC1)C(=O)N[C@@H](Cc1ccccc1)C(=O)N[C@@H](CC(C)C)C(=O)[C@@]1(C)CO1 [Carfilzomib] | 61.3 | 32.4 | 26.6
CN(C)CC=CC(=O)Nc1cc2c(Nc3ccc(F)c(Cl)c3)ncnc2cc1OC1CCOC1 (stereo unspecified) [Afatinib (BIBW2992)] + CC(C)C[C@H](NC(=O)[C@H](CCc1ccccc1)NC(=O)CN1CCOCC1)C(=O)N[C@@H](Cc1ccccc1)C(=O)N[C@@H](CC(C)C)C(=O)[C@@]1(C)CO1 [Carfilzomib] | 63.1 | 26.2 | 
CCC(NC(=O)C(C)NC)C(=O)N1CC(O)CC1Cc1c(-c2[nH]c3cc(F)ccc3c2CC2CC(O)CN2C(=O)C(CC)NC(=O)C(C)NC)[nH]c2cc(F)ccc12 (stereo unspecified) + CC(C)C[C@H](NC(=O)[C@H](CCc1ccccc1)NC(=O)CN1CCOCC1)C(=O)N[C@@H](Cc1ccccc1)C(=O)N[C@@H](CC(C)C)C(=O)[C@@]1(C)CO1 [Carfilzomib] | 61.9 | 43 | 
CS(=O)(=O)CCNCc1ccc(-c2ccc3ncnc(Nc4ccc(OCc5cccc(F)c5)c(Cl)c4)c3c2)o1.Cc1ccc(S(=O)(=O)O)cc1.Cc1ccc(S(=O)(=O)O)cc1 [Lapatinib Ditosylate] + CC(C)C[C@H](NC(=O)[C@H](CCc1ccccc1)NC(=O)CN1CCOCC1)C(=O)N[C@@H](Cc1ccccc1)C(=O)N[C@@H](CC(C)C)C(=O)[C@@]1(C)CO1 [Carfilzomib] | 69.5 | 47.7 | 23.7
CC1(COc2ccc3c(c2)ncn3-c2ccc3cccc(N4CCC(N)CC4)c3n2)COC1 + CC(C)C[C@H](NC(=O)[C@H](CCc1ccccc1)NC(=O)CN1CCOCC1)C(=O)N[C@@H](Cc1ccccc1)C(=O)N[C@@H](CC(C)C)C(=O)[C@@]1(C)CO1 [Carfilzomib] | 102 | 135 | 
CNC1CCC(c2ccc(Cl)c(Cl)c2)c2ccccc21.Cl (stereo unspecified) [Sertraline HCl] + CC(C)C[C@H](NC(=O)[C@H](CCc1ccccc1)NC(=O)CN1CCOCC1)C(=O)N[C@@H](Cc1ccccc1)C(=O)N[C@@H](CC(C)C)C(=O)[C@@]1(C)CO1 [Carfilzomib] | 72.1 | 61.1 | 
CC(C)CC(NC(=O)C(CCc1ccccc1)NC(=O)CN1CCOCC1)C(=O)NC(Cc1ccccc1)C(=O)NC(CC(C)C)C(=O)C1(C)CO1 (stereo unspecified) [Carfilzomib (PR-171)] + CC(C)C[C@H](NC(=O)[C@H](CCc1ccccc1)NC(=O)CN1CCOCC1)C(=O)N[C@@H](Cc1ccccc1)C(=O)N[C@@H](CC(C)C)C(=O)[C@@]1(C)CO1 [Carfilzomib] | 31 | 14.2 | 
CC[C@H](C)[C@H]1O[C@]2(CC[C@@H]1C)C[C@@H]1C[C@@H](C/C=C(\C)[C@@H](O[C@H]3C[C@H](OC)[C@@H](O[C@H]4C[C@H](OC)[C@@H](O)[C@H](C)O4)[C@H](C)O3)[C@@H](C)/C=C/C=C3\CO[C@@H]4[C@H](O)C(C)=C[C@@H](C(=O)O1)[C@]34O)O2 [Ivermectin] + CC(C)C[C@H](NC(=O)[C@H](CCc1ccccc1)NC(=O)CN1CCOCC1)C(=O)N[C@@H](Cc1ccccc1)C(=O)N[C@@H](CC(C)C)C(=O)[C@@]1(C)CO1 [Carfilzomib] | 92.6 | 43 | 
COc1nc2ccc(Br)cc2cc1[C@@H](c1ccccc1)[C@@](O)(CCN(C)C)c1cccc2ccccc12 [Bedaquiline fumarate] + CC(C)C[C@H](NC(=O)[C@H](CCc1ccccc1)NC(=O)CN1CCOCC1)C(=O)N[C@@H](Cc1ccccc1)C(=O)N[C@@H](CC(C)C)C(=O)[C@@]1(C)CO1 [Carfilzomib] | 77.1 | 68.8 | 22.5
CN(C)CC=CC(=O)Nc1cc2c(Nc3ccc(F)c(Cl)c3)ncnc2cc1OC1CCOC1.O=C(O)C=CC(=O)O.O=C(O)C=CC(=O)O (stereo unspecified) [Afatinib dimaleate] + CC(C)C[C@H](NC(=O)[C@H](CCc1ccccc1)NC(=O)CN1CCOCC1)C(=O)N[C@@H](Cc1ccccc1)C(=O)N[C@@H](CC(C)C)C(=O)[C@@]1(C)CO1 [Carfilzomib] | 86.1 | 26.6 | 
